In the library only some 12% were active in any assay of this set; here they are far more common.
PLAP act = activates human placental alkaline phosphatase | P05187 | purified PLAP enzyme, luminescent substrate read-out; active compounds read high | AID 696 | activation fold at 20 µM | 1.2% of 96,000 active; in the data active = activation fold above about 2
Target sequence (P05187 whole entry, looked up): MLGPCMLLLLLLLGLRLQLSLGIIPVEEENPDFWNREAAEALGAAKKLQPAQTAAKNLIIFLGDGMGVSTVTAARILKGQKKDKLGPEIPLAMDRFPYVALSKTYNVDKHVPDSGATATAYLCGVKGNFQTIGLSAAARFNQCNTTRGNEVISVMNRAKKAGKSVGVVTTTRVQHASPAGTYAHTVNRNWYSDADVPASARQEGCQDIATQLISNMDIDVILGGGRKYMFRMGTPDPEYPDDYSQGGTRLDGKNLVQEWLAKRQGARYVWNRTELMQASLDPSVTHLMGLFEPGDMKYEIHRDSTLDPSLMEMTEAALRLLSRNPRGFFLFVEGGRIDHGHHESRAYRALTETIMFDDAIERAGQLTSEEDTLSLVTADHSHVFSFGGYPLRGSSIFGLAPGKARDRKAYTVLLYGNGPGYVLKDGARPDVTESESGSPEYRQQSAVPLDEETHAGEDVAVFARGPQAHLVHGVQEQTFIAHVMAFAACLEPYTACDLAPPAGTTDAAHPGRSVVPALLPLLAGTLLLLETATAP
hDAT+cocaine = changed human dopamine transporter uptake under cocaine IC80; AID 449768; B-score at 10 µM; Q01959; 1.3% of 110,000 active; LLC-PK1 hDAT cells, [14C]-dopamine uptake with cocaine IC80; actives deviate in either direction;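 active = Z score or B-score, a plate-position-corrected score, falls beyond the plate's 99.7% confidence bounds, in either direction; inactive = both scores lie inside the 99.7% bounds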
PostGolgi ctrl = inhibits growth of the yeast control strain; 5% of 98,000 active; efflux-deficient yeast background strain, growth absorbance A615, 16 h; inhibition, % at 10 µM
D1 allo mod = D1 dopamine receptor (human) allosteric modulation; P21728; HEK293 D1, CRE-luciferase, dopamine EC30 potentiation; actives deviate in either direction; B-score at 10 µM; 5.9% of 58,000 active;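 active = luminescence count or its row- and column-corrected plate score outside the 99.7% band of the plate's sample wells, on either side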
PostGolgi yeast = growth inhibition of a yeast mutant, post-Golgi transport screen | post-Golgi transport phenotypic cell assay | inhibition, % at 10 µM | 0.9% of 98,000 active | AID 739;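 note: yeast cells grown in 1536-well plates; yeast grown about 18 h at 30C before absorbance read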
Cav32 inh = human Cav3.2 channel inhibition, primary screen. O95180. Cav3.2-expressing cells, Fluo-4 calcium fluorescence FDSS; active compounds read low. B-score at 10 µM. 4% of 100,000 active;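 active = single-dose well whose peak fluorescence ratio is a statistical outlier from its plate by either plate-standardised score or position-corrected B-score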
Numbers stand for hits; - = inactive; . = no result given. Cut-off read from the data, not from the text of the source, unless noted: active = inhibition above about 30%; inactive = the rest.

SMILES	PLAP act	hDAT+cocaine	PostGolgi ctrl	D1 allo mod	PostGolgi yeast	Cav32 inh
COc1ccc2nc(NC(=O)c3ccoc3C)sc2c1	-	-	-	-4.3	-	-
COc1ccc(Nc2oc(COc3ccc(Cl)cc3)nc2C#N)cc1	-	-	-	-	-	-
O=C(Nc1ccc(S(=O)(=O)N2CCc3ccccc3C2)cc1)C1CCCO1 (stereo not drawn)	-	-	-	-	-	-3.9
O=C(OCn1nnc2ccccc2c1=O)c1ccc(S(=O)(=O)N2CCOCC2)cc1	-	-	-	-	-	-
COC(=O)C1=C(C(=O)OC)[C@@H]2N(C)c3ccc(OC)cc3[C@@]23C[C@@H](C(=O)OC)N(C(=O)c2cc(C)oc2C)C3=N1	.	-	.	.	.	-
Cc1ccc(C(=O)c2c(NC(=O)c3cccnc3)sc3c2CCCC3)cc1	-	-	33	.	-	-
COCCNC(=O)c1ccc(CS(=O)(=O)c2ccc(C)cc2)o1	-	-	-	-	-	-
CC1=NC(C(F)(F)F)(C(F)(F)F)C2=C(CC(C)(C)CC2=O)N1Cc1ccco1	-	-	-	-	-	-
O=C(Nc1ccc(Oc2cccc3ccccc23)cc1)c1ccco1	-	2.4	-	.	-	-
CC(C)(C)N1C(=O)c2ccc(C(=O)NCc3ccco3)cc2C1=O	-	-	-	.	-	-
Cc1ccc2c(C)nc(NC3=NCN(CCc4ccccc4)CN3)nc2c1	-	.	.	-	.	.
CN1CCCN(C(=O)Cc2c(Cl)cccc2Cl)c2nc3ccccc3nc21	-	-	43	-	-	-
CC(C)c1ccc(S(=O)(=O)N2CCN(CC(=O)Nc3ccc4c(c3)OCO4)CC2)cc1	-	-	-	-	-	-6.9
CS(=O)(=O)Nc1ccc(C(=O)NCCSC2CCCCC2)cc1	-	-	-	.	-	-
CCC1ON(c2ccccc2)C2c3nc4ccccc4n3CC12 (stereo not drawn)	.	-	.	.	.	-
CC1CCC(C(=O)NC(C(=O)N2CCC(N3CCCCC3)CC2)C(C)C)CC1 (stereo not drawn)	-	-2.69	-	-	-	-
CCCNC(=O)CCC(=O)Nc1ncc(-c2ccc(C)cc2)n1C	2.2	-	-	-	-	-
Cc1cc(C)n2nc(SCc3nnc(SCc4ccccc4)s3)nc2n1	-	-	39	.	-	-
COc1ccc(S(=O)(=O)Nc2cc3c(C(C)=O)c(C)oc3c3ccccc23)cc1	2	-	65	.	-	-
CCOc1cc(C)c(Cl)cc1S(=O)(=O)n1cnc2ccccc21	-	-	-	-	-	-5.7
Cc1ccc(NS(=O)(=O)c2cc(C(=O)N3CCOCC3)ccc2C)cc1	-	-	-	-	48	-
CCOc1ccccc1N1CCN(C(=O)Nc2ccc(F)c(Cl)c2)CC1	-	-	-	-	-	-4.1
NC(=O)CC[C@@H]1NC(=O)[C@@H]2CCCN2C(=O)c2cc([N+](=O)[O-])cc(I)c2NCCCC[C@@H](C(=O)NC(CC(=O)O)C(N)=O)NC1=O (stereo partly drawn)	.	-	.	.	.	-
COc1ccc(S(=O)(=O)N(CCc2ccccc2)CC(=O)O)cc1	-	-	-	.	-	-
COC(=O)c1cc(Br)c(=O)n(-c2cc(C)on2)c1	-	-	-	-	-	-
SMILES	PLAP act	hDAT+cocaine	PostGolgi ctrl	D1 allo mod	PostGolgi yeast	Cav32 inh
Cc1nn(C)c(Oc2ccccc2)c1CCNS(=O)(=O)c1ccccc1	-	-	38	.	-	-
CC(Sc1cccc(C(F)(F)F)c1)C(=O)NC(N)=O (stereo not drawn)	-	-	.	.	.	-
N#CC1(c2ccccc2)CCCN1C(=O)c1ccc(Br)o1 (stereo not drawn)	-	-	-	-	-	-
Cc1ccc(C(C)C)c(OCC(O)CN2CC(C)OC(C)C2)c1 (stereo not drawn)	-	-	-	-3.51	-	-
Cn1c(SCc2nc(-c3ccc(Cl)cc3)no2)nnc1-c1ccco1	-	-	-	-	-	.
O=S(=O)(Nc1nc2ccccc2nc1N1CCN(c2ccccc2F)CC1)c1ccc(Cl)cc1	-	-	-	.	-	-5.7
Cc1cccc(NC(=O)C(c2cccc([N+](=O)[O-])c2)N2CCCCC2)c1 (stereo not drawn)	-	-	-	.	-	-8
Cc1ccccc1-n1nc2c(c1NC(=O)c1ccc(Br)o1)CSC2	-	-	-	-	-	-4.7
CCOC(=O)CC(=O)CSc1[nH]c(=O)cc(C)c1C#N	-	-	-	-	-	-
COc1cc(NS(=O)(=O)c2ccc(C)cc2)c2ncccc2c1	.	-	36	-	-	-
CCOC(=O)N1CCN(C(=O)CS(=O)(=O)c2cn(Cc3cccc(F)c3)c3ccccc23)CC1	-	-	-	-	-	-
Cc1cc(/C=C2\SC(=S)NC2=O)c(C)n1C1CC1	-	.	56.0	.	-	.
O=C(O)c1ccc2c(c1)OCCO2	-	-	-	.	-	-
Cc1cc(NCCN2CCOCC2)n2nc(C)c(-c3ccc(Cl)cc3)c2n1	-	-	33.5	-	46.7	-
CC(C)CCn1cnc2c(cnn2-c2ccc(Cl)cc2)c1=O	-	-	-	.	-	-
COc1ccccc1N(CC(=O)Nc1cccnc1)S(=O)(=O)c1ccccc1	-	-	-	.	-	-
CCOCCCn1c(=S)[nH]c2ncccc2c1=O	-	.	33	.	-	.
O=C(c1cc(-c2cccs2)on1)N1CCN(c2ccc(F)cc2)CC1	-	-	-	-	-	-
O=C(NCc1ccco1)C1CCN(C(=O)c2cc3sccc3n2Cc2ccc(F)cc2)CC1	-	-	-	-	-	-
CCc1c(C(C)O)oc2ccc3c(C)cc(=O)oc3c12 (stereo not drawn)	-	-	-	-	-	-
O=C1CC(c2ccco2)Cc2nc(N3CCc4ccccc4C3)ncc21 (stereo not drawn)	-	-	42	-	-	-
CCC1(c2cccc(Cl)c2)NC(=O)N(Cc2cc(C(=O)OC)c(C)o2)C1=O (stereo not drawn)	-	-	-	-	-	-5.54
COc1cc(OC)c2c(-c3ccccc3)cc(=O)oc2c1C(CCN1CCCC1)c1ccc2c(c1)OCO2 (stereo not drawn)	.	-	.	.	.	-
O=C(CCN1CCC(c2ccccc2)C1)c1cccs1 (stereo not drawn)	-	-	39	-4.7	-	-
O=C(C1CCN(CCCc2ccccc2)CC1)N1CCCCC1	-	-	-	.	-	-
SMILES	PLAP act	hDAT+cocaine	PostGolgi ctrl	D1 allo mod	PostGolgi yeast	Cav32 inh
CC(C)(C)NC(=O)NC(=O)CN1CCN(c2ncc(C(F)(F)F)cc2Cl)CC1	-	-	32	.	-	-
COc1ccc(CNc2nc(-c3cccnc3)nn2C(=O)c2ccco2)cc1	-	-	-	.	-	-
O=C(Nc1ccc2c(c1)OCCO2)NC1CCCCC1	-	-	-	-3.13	-	-
Clc1ccc(OCCN2CCN(c3ncnc4sccc34)CC2)cc1	-	-	33	-	-	-
Cc1cc(N2CCN(c3ccccc3)CC2)nc(-c2ccccc2O)n1	-	-	77	.	82	-
COC(=O)c1ccccc1S(=O)(=O)N(CCCO)Cc1cc2c(C)ccc(C)c2[nH]c1=O	-	-	36	-	-	-
O=C(Nc1ccc(N2CCN(Cc3ccccc3)CC2)cc1)c1ncn[nH]1	-	-	31	.	-	-
CC(=O)N1CCc2cc(S(=O)(=O)NCCC(=O)NC3CCCc4ccccc43)ccc21 (stereo not drawn)	-	-	-	-	-	-
